Screening data: PubChem, National Center for Advancing Translational Sciences (NCATS)
The list is not random: actives were taken first. Their share in the collection is about 8%.
Marburg entry inh – blocks Marburg virus binding to or entry into cells; Marburg virus pseudotyped entry inhibition, cell reporter; Potency, µM (top dose mostly 37.8 µM), most hits filed as inhibitors; hit rate 1.8% among 300,000; calls by dose curve; tested in HEK293 cells
SARS PLP yeast – SARS-CoV PLP inhibition in yeast; S. cerevisiae expressing SARS-CoV PLpro, growth rescue; hit rate 0.19% among 330,000; Potency, µM (series often up to 32.9 µM), hits mostly activators; calls by dose curve; also: nearly all actives have a fitted effect of over 55% in size
FMDV antiviral – foot and mouth disease virus antiviral activity | hit rate 1.2% among 410,000 | Potency, µM (series often up to 57.9 µM), hits mostly inhibitors | AID 1159524 | FMDV antiviral cell-based qHTS; calls by dose curve; tested in HEK293T cells; also: read-out not given here; nearly all actives have a fitted effect of over 45% in size
HCV inhibitor – blocks hepatitis C virus. Potency, µM (top dose mostly 41.8 µM), usual class: inhibitors. Huh7.5.1 HCVcc-Cre infection, luciferase reporter, 44 h. hit rate 3.4% among 340,000; active = well fitted inhibition curve with a large enough effect; inconclusive = small, poorly fitted or top-dose-only effect, or another doubt; inactive = no such curve, though single readings can be large or run the other way
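Whole-lifecycle infectious HCVcc-Cre system; cells 1,000/well, compound then virus (~0.5 moi) added 4 h after plating, 44 h culture. Luciferase read 15 sec following 15 min substrate incubation, room temp.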
LASV entry inh – inhibitors of Lassa virus binding or cell entry; Potency, µM (series often up to 37.9 µM), actives largely listed as inhibitors; Lassa virus pseudotype entry inhibition, cell reporter; hit rate 1.2% among 300,000; calls by dose curve; tested in HEK293 cells; also: nearly all actives have a fitted effect of over 50% in size
HCMV inh – inhibitors of human cytomegalovirus | HFF cells, HCMV-luciferase reporter, 72 h; active compounds read low | activity change, negative = inhibition, % at 57.5 µM | hit rate 4.5% among 410,000 | AID 1259415; in the data active = activity change below about -60%; inconclusive = no clear call, values can overlap the other calls; inactive = above about -39%
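HFF cells seeded 16 h at 37C, treated with compounds, infected with luciferase-reporter HCMV at MOI 1 PFU/cell; luciferase read at 72 h post infection, normalized to buffer-only and Salinomycin controls.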
Numbers stand for hits.

Screening Cc1ccc(S(=O)(=O)N2CCOCC2)cc1C(=O)N1c2ccccc2Sc2ccccc21 returned Marburg entry inh inconclusive, SARS PLP yeast inactive, FMDV antiviral inactive, HCV inhibitor 10µM, LASV entry inh inactive and HCMV inh inactive.
C#CCOCCOCCOCCNc1nc(N2CCN(C(=O)CCCCCCCCCCNC(=O)Cn3cc(CCCCCN)nn3)CC2)nc(N2CCN(C(=O)CCCCCCCCCCNC(=O)Cn3cc(C[C@@H](C)O)nn3)CC2)n1 was read as SARS PLP yeast inactive, FMDV antiviral inactive and HCV inhibitor inconclusive.
C(=N\Nc1nc2ccccc2[nH]1)/c1ccc2ncccc2c1 was read as Marburg entry inh inconclusive, SARS PLP yeast inactive, FMDV antiviral inactive, HCV inhibitor inconclusive, LASV entry inh inconclusive and HCMV inh inactive.
CC1=C[S+](=O)([O-])CC1SC1=NC2C=CC=CC2=N1 (centres undefined) was read as Marburg entry inh inactive.
`Cn1c(=O)c2c(SCC(=O)Nc3ccc4c(c3)OCCO4)nc(CC(C)(C)C)nc2n(C)c1=O` gave SARS PLP yeast inactive, FMDV antiviral inactive, HCV inhibitor inactive and HCMV inh -64.0.
CCOc1ccc(NC(=O)CSc2nc(-c3cccs3)cc(C(F)(F)F)n2)c([N+](=O)[O-])c1 was read as Marburg entry inh inconclusive, SARS PLP yeast inactive, FMDV antiviral inactive, HCV inhibitor inactive, LASV entry inh inactive and HCMV inh -101.
`O=C(CN1c2cccc3cccc(c23)S1(=O)=O)NC1CCCCC1` gave SARS PLP yeast inactive, FMDV antiviral inactive, HCV inhibitor inconclusive and HCMV inh inactive.
Screening CN(C)/C=N/c1ncc(C(=O)c2ccc(Cl)cc2Cl)s1 returned Marburg entry inh inactive, SARS PLP yeast inactive, FMDV antiviral inactive, HCV inhibitor inconclusive, LASV entry inh inactive and HCMV inh -61.
CCN1/C(=C(\O)c2ccccc2)C(=O)c2ccccc2S1(=O)=O was read as Marburg entry inh inconclusive, SARS PLP yeast inactive, FMDV antiviral inactive, HCV inhibitor inactive, LASV entry inh inactive and HCMV inh -87.6.
`Cc1ccc(S(=O)(=O)Nc2cccc(-c3cn4cccc(C)c4n3)c2)cc1` gave FMDV antiviral inactive, LASV entry inh inactive and HCMV inh inactive.
Screening COc1ccc2c([N+](=O)[O-])c(-c3ccccc3)[nH]c2c1 returned HCMV inh inactive.
Screening Cc1nn(Cc2ccc(Cl)cc2)c(C)c1NC(=O)CCCn1nc(C)c([N+](=O)[O-])c1C returned Marburg entry inh 12.6µM, SARS PLP yeast inactive, FMDV antiviral inactive, HCV inhibitor inactive, LASV entry inh inconclusive and HCMV inh inactive.
For CC(Oc1ccc(Cl)cc1Cl)c1ccnc2nc(N3CCOCC3)nn12 (centres undefined) the results were Marburg entry inh inconclusive, SARS PLP yeast inactive, FMDV antiviral inconclusive, HCV inhibitor inactive, LASV entry inh inactive and HCMV inh -77.
c1ccc2c(c1)[nH]c1ccccc12 was read as FMDV antiviral inactive and HCV inhibitor inactive.
Screening Cc1noc(/C=C/c2cccs2)c1S(=O)(=O)N1CCC(C(=O)NCc2ccccc2Cl)CC1 returned Marburg entry inh inactive, FMDV antiviral inactive, LASV entry inh inactive and HCMV inh inactive.
Screening CC(C)Cn1c(N)c(C(=O)COC(=O)C2Cc3ccccc3CN2S(C)(=O)=O)c(=O)n(C)c1=O (centres undefined) returned Marburg entry inh inconclusive, SARS PLP yeast inactive, FMDV antiviral inactive, HCV inhibitor 11µM, LASV entry inh inactive and HCMV inh inactive.
For Cc1c(C(=O)NC(C)(C)C)sc2ncnc(NCCN(C)C)c12 the results were FMDV antiviral inactive.
For O=c1c(C=Nc2ccc(Oc3ccccc3)cc2)c[nH]n1-c1cccc(Cl)n1 the results were Marburg entry inh inactive, SARS PLP yeast inactive, FMDV antiviral inactive, HCV inhibitor inactive, LASV entry inh inconclusive and HCMV inh -64.9.
`Cc1cc(C)nc(-n2ncc3c2CC(c2cccc(Cl)c2)CC3=O)n1` (centres undefined) gave Marburg entry inh 5.62µM, SARS PLP yeast inactive, FMDV antiviral inactive, HCV inhibitor inactive, LASV entry inh inconclusive and HCMV inh -89.3.
Cc1ccc(Cn2c(CNC(=O)CCc3ccccc3)nc3cccnc32)cc1 was read as FMDV antiviral inactive, LASV entry inh inactive and HCMV inh inactive.
For COC(=O)c1[nH]c2cccc(Cl)c2c1NC(=O)CN(C)C1CCCCC1 the results were Marburg entry inh 11µM, SARS PLP yeast inactive, FMDV antiviral inactive, HCV inhibitor inconclusive, LASV entry inh inactive and HCMV inh inactive.
For CSc1cccc(Nc2nc3c(S(=O)(=O)c4ccccc4)nnn3c3ccc(Cl)cc23)c1 the results were Marburg entry inh inactive, FMDV antiviral inactive and HCMV inh inactive.
For CCn1c(=O)c2cc(C(=O)NCCCN(C)Cc3ccccc3)sc2c2ccccc21 the results were Marburg entry inh inconclusive, FMDV antiviral inactive, LASV entry inh inactive and HCMV inh -70.3.
COc1ccc(NC2C(c3ccc(OC)cc3)=Nc3ccccc3-n3nnnc32)cc1 (centres undefined) was read as HCMV inh inactive.
COc1ccccc1N(C)S(=O)(=O)c1ccc(C(=O)Nc2ncc(C)s2)cc1 was read as Marburg entry inh inactive, SARS PLP yeast inactive, FMDV antiviral inconclusive, HCV inhibitor 14.1µM, LASV entry inh inconclusive and HCMV inh inconclusive.
CCOc1ccc(CCN2C(=S)N([C@@H](CC(C)C)CN3CCCC3CN3C(=S)NC[C@@H]3Cc3ccc(O)cc3)C[C@@H]2CC(C)C)cc1 (some centres undefined) was read as FMDV antiviral inactive, HCV inhibitor inconclusive and HCMV inh inconclusive.
`CCc1nc2ccc(C(=O)NCCOc3ccc(OC)cc3)cn2c1N(CCN(C)C)CC1CC1` gave FMDV antiviral inactive and HCMV inh -64.
Screening Cc1ccccc1C(=O)NCc1nc2cccnc2n1Cc1ccccc1 returned FMDV antiviral inactive, LASV entry inh inactive and HCMV inh inconclusive.
`Cc1nn(-c2ccccc2)c(C)c1/C=N/NC(=O)c1ccccc1O` gave Marburg entry inh inactive, SARS PLP yeast inactive, FMDV antiviral inactive, HCV inhibitor inactive, LASV entry inh inactive and HCMV inh inactive.
Oc1cc2c(cc1O)[C@H]1c3ccccc3CN[C@H]1CC2 was read as Marburg entry inh 15.8µM and FMDV antiviral inactive.
Screening COc1ccccc1NS(=O)(=O)c1cc(C)ccc1C returned Marburg entry inh 10µM, SARS PLP yeast inactive, FMDV antiviral inactive, HCV inhibitor inactive, LASV entry inh inactive and HCMV inh inactive.
For Cc1ccc(S(=O)(=O)C(CNC(=O)C(=O)NCCc2ccc(Cl)cc2)c2cccs2)cc1 (centres undefined) the results were FMDV antiviral inconclusive, LASV entry inh inactive and HCMV inh inactive.
For Cc1ccc(C2(C)NC(=O)N(CC(=O)Nc3nc(-c4ccccn4)cs3)C2=O)cc1 (centres undefined) the results were Marburg entry inh inactive, SARS PLP yeast inactive, FMDV antiviral inactive, HCV inhibitor 6.31µM, LASV entry inh inconclusive and HCMV inh inactive.
